Measured values reported in PubChem BioAssay (EPA / NIEHS).
“And” between values parts separate entries of the source, which are not always exact repeats. Equal values may be shown once. Some compounds were tested as several samples or in several runs, with calls that do not always agree. The source made the active and inactive calls. The calls were made as follows: active = hit-call score of the fitted dose curve at least 0.9, where 1 is the maximum; inactive = score below 0.9.

The compounds below were run on Macrophage colony-stimulating factor (MCSF), CSF1 (gene 1435) (assay: BSK_hDFCGF_MCSF: BioMAP Diversity Plus: hDFCGF Assay for Macrophage colony-stimulating factor (MCSF) Biomarker Activity (AID 2283060)). Conditions: primary human foreskin fibroblasts; actives raise or lower the signal.
Method: BSK_hDFCGF is a cell-based, multiplexed-readout assay that uses foreskin fibroblast, a human skin primary cell, with measurements taken at 24 hours after chemical dosing in a 96-well plate.BSK_hDFCGF_MCSF is an assay component measured in the BSK_hDFCGF assay. It measures M-CSF antibody related to regulation of gene expression using ELISA technology.Data from the assay component BSK_hDFCGF_MCSF was analyzed into 1 assay endpoint. This assay endpoint, BSK_hDFCGF_MCSF, was analyzed with bidirectional fitting relative to DMSO as the negative control and baseline of activity. Using a type of binding reporter, gain or loss-of-signal activity can be used to understand changes in the signaling as they relate to the gene CSF1. Furthermore, this assay endpoint can be referred to as a primary readout, because this assay has produced multiple assay endpoints where this one serves a signaling function. To generalize the intended target to other relatable targets, this assay endpoint is annotated to the cytokine intended target family, where the subfamily is colony stimulating factor.
The levels of cell surface (or secreted, indicated by the prefix "s") biomarker endpoints were measured by ELISA. Overt cytotoxicity to cells in confluent adherent cultures (all systems other than the BT system) was assessed by measuring total protein levels using sulforhodamine B (SRB) staining in parallel cultures at the time of biomarker measurements, indicated as SRB endpoints. For proliferation assays for adherent cell types, individual cell types are cultured at sub-confluence and relative cell numbers quantified by SRB staining at time points optimized for each system (48 h: 3C and CASM3C systems; 72 h: BT and HDF3CGF systems; 96 h: SAg system). SRB was performed by staining cells with 0.1% SRB after fixation with 10% TCA and reading wells at 560 nm.Viability and proliferation of PBMC (T cells) was quantified by Alamar Blue reduction for the SAg and BT systems. For PBMC viability (referred to as PBMC Cytotoxicity within the assay endpoint names), cells were plated (75,000/well in a 96-well plate) and then chemical samples added for 1 h before addition of activators, SEB and TSST-1 (20 ng/mL final concentration each). Cells were incubated for 90 h. Then, Alamar Blue (20 uL/well) (Invitrogen, Cat DAL1100) was added for 6 h, and the plates were read with a fluorescence microplate reader at 546/580 nm (excitation/emission). For PBMC proliferation, cells were plated and activated as above but incubated for only 16 h prior to addition of Alamar Blue. Plates were read after 6 h.
`CCOC(=O)c1ccc(C2CCC(NC[C@H](O)COc3ccc(O)c(NS(C)(=O)=O)c3)CC2)cc1` (stereo not given in full) was tested, and the AC50 was 10.2 µM (active). `CC(C)c1cccc(C(C)C)c1N1C(=O)c2ccc(O)cc2C1=O` was tested, and the AC50 was 14.7 µM (active). In the case of `CNS(=O)(=O)c1cc(C(=O)N2CCC(CCN3C4CCC3CC(n3c(C)nc5ccccc53)C4)(c3cccc(F)c3)CC2)c(Cl)cc1F` (stereo not given), the outcome is reported as “inactive”. For `CC(C)=CCC/C(C)=C\CO`, the outcome was “inactive”. In the case of `COc1ccc(/C=C/S(=O)(=O)NC(=O)c2ccc(C)cc2Cl)cc1`, the outcome is reported as “inactive”. With `C1N2CN3CN1CN(C2)C3` the outcome was “inactive”. In the case of `CC(C)CCCCCCOC(=O)c1ccc(C(=O)OCCCCCCC(C)C)c(C(=O)OCCCCCCC(C)C)c1`, the outcome is reported as “inactive”. In the case of `Fc1ccccc1[C@@H](F)COC1CCC(Nc2ncnc3[nH]ncc23)CC1` (stereo not given in full), the outcome is reported as “inactive”. `NC(=O)NO` was tested, and the outcome was “inactive”. In the case of `Nc1ccc(Nc2ccccc2)cc1`, the outcome is reported as “inactive”. With `CC(=O)OCCC(C)C` the outcome was “inactive”. `Cn1cnc([N+](=O)[O-])c1Sc1ncnc2nc[nH]c12` was tested, and the outcome was “inactive” and the AC50 was 7.13 µM (active) and 9.58 µM (active). In the case of `CC(O)CN(CCN(CC(C)O)CC(C)O)CC(C)O` (stereo not given), the outcome is reported as “inactive”. For `Cc1[nH]cnc1C[C@H]1CCc2c(C)c3ccccc3n2C1=O`, the outcome was “inactive”. `O=C(O)c1cccc(Oc2ccccc2)c1` was tested, and the outcome was “inactive”. In the case of `CCCCC(CC)COC(=O)CCCCCCCCC(=O)OCC(CC)CCCC` (stereo not given), the outcome is reported as “inactive”. With `Cc1ccc(O)cc1` the outcome was “inactive”. For `COc1ccc(-n2nc(C(F)F)cc2-c2ccc(S(C)=O)cc2)cc1` (stereo not given), the outcome was “inactive”. For `COC(=O)CC(=O)OC`, the outcome was “inactive”. `O=C(CCCCCCCCc1cccnc1)N1CCC(C=C(c2ccccc2)c2ccccc2)CC1` was tested, and the AC50 was 7.88 µM (active). For `CN(C)c1ccc(Cc2ccc(N(C)C)cc2)cc1`, the outcome was “inactive”. For `CCCCC(CC)COC(=O)c1ccc(C(=O)OCC(CC)CCCC)cc1` (stereo not given), the outcome was “inactive”. For `CC(C)CCO`, the outcome was “inactive”. With `CCOCCO` the outcome was “inactive”. `COC(=O)c1c(Cl)c(Cl)c(C(=O)OC)c(Cl)c1Cl` was tested, and the outcome was “inactive”. With `Oc1ccc2c(c1)-c1ccccc1C2` the outcome was “inactive”. For `Clc1nc(Cl)c(Cl)c(Cl)c1Cl`, the outcome was “inactive”. With `CCC(C)(C)C(=O)O[C@H]1C[C@@H](C)C=C2C=C[C@H](C)[C@H](CC[C@@H]3C[C@@H](O)CC(=O)O3)[C@H]21` the AC50 was 26.3 µM (active). For `CC(C)(O)c1coc(S(=O)(=O)NC(=O)Nc2c3c(cc4c2CCC4)CCC3)c1`, the outcome was “inactive”. `O=C(O)CCN(C1(C(=O)NO)CCCC1)S(=O)(=O)c1ccc(Oc2ccc(F)cc2)cc1` was tested, and the outcome was “inactive”. With `C[C@](N)(Cc1ccc(O)c(O)c1)C(=O)O` the AC50 was 26.6 µM (active). `O=C1CCC(N2C(=O)c3ccccc3C2=O)C(=O)N1` (stereo not given) was tested, and the outcome was “inactive”. For `Cn1c(=O)c2c(ncn2C)n(C)c1=O`, the outcome was “inactive”. In the case of `CCCC(=O)OCC`, the outcome is reported as “inactive”. With `O=C(NS(=O)(=O)/C=C/c1ccccc1)c1ccc(F)cc1Cl` the outcome was “inactive”. For `CC(=O)OC[C@H]1O[C@@](COC(C)=O)(O[C@H]2O[C@H](COC(C)=O)[C@@H](OC(C)=O)[C@H](OC(C)=O)[C@H]2OC(C)=O)[C@@H](OC(C)=O)[C@@H]1OC(C)=O`, the outcome was “inactive”. For `CCOc1cccc(-n2cc(C(=O)N3CCN(c4cc(C(=O)O)c5ccccc5c4)CC3)nc2-c2ccc(C)cc2)c1`, the AC50 was 7.68 µM (active). `Cc1ccc(N)cc1O` was tested, and the outcome was “inactive”. For `CC1=CC(=O)CC(C)(C)C1`, the outcome was “inactive”.
